We go through 40 compounds from PubChem BioAssay AID2110 (National Center for Advancing Translational Sciences (NCATS), 2009).

Each structure is given as a SMILES string. Where “and” joins values, the source holds several entries; their conditions need not be identical. Equal entries are not always repeated. Inconclusive results are not listed. Calls of active or inactive are those of the source. Calls come from the whole dose curve; as a rule, active = well fitted curve in either direction with a large enough effect; inconclusive = small, poorly fitted or top-dose-only effect; inactive = no such curve, though single readings can be large or run the other way.

For the test, the target named is Lysosomal alpha-glucosidase (Homo sapiens) (UniProt P10253). Put plainly: Confirmation of Inhibitors and Activators of Purified Human alpha-Glucosidase Using an Alternate Red Fluorescent Susbtrate. Particulars: purified enzyme, red fluorogenic substrate; series mostly up to 63.4 µM. The source says:
NIH Chemical Genomics Center [NCGC]
NIH Molecular Libraries Probe Production centers Network [MLPCN]
Assay Submitter (PI): Wei Zheng
Alpha-glucosidase is responsible for hydrolysis of terminal, non-reducing 1,4-linked alpha-D-glucose residues with release of alpha-D-glucose. It is a lysosomal hydrolase that is required for the degradation of a small percentage (1-3%) of cellular glycogen in human. Deficiency of this enzyme results in glycogen-storage disease type II (GSDII), also referred to as Pompe disease, an autosomal recessive disorder. Structurally normal glycogen is accumulated in lysosomes and cytoplasm in affected patients, primarily in muscle tissues. Excessive glycogen storage within lysosomes may interrupt normal functioning of other organelles and leads to cellular injury. In turn, this leads to enlargement and dysfunction of the entire organ involved (eg, cardiomyopathy and muscle weakness).
It has reported that the improper folding and trafficking of alpha-glucosidase resultinged from the genetic mutations may account for a significant number of Pomrope patients. […] We optimized this alpha-glucosidase assay in 1536-well plate format for identifying the novel small molecule inhibitors with the structures other than the sugar analogs in order to develop the new pharmacological chaperones. This assay attempted to confirm hits from the primary screening using an alternate fluor than the primary screen used.
NCGC Assay Protocol Summary:
This is a fluorogenic enzyme assay with resorufin-alpha-D-pyranoside as the substrate and recombinant human alpha-glucosidase as the enzyme preparation. Upon the hydrolysis of this fluorogenic substrate, the resulting product, resorufin, can be excited at 573 nm and emits at 610 nm which can be detected by a standard fluorescence plate reader. Data were normalized to the controls for basal activity (without enzyme) and 100% activity (with enzyme). The AC50 values were determined from concentration-response data modeled with the standard Hill equation.
Assay buffer: 50 mM citric acid (titrated with potassium phosphate to pH 5.0), 0.005% Tween-20, pH 5.0. (pH 5.0 is an optimal condition for this enzyme assay)
1536-well assay protocol for the human alpha-glucosidase:
(1) Add 2 ul/well of enzyme (4 nM final)
(2) Add 23 nL compounds in DMSO solution. The final titration was 0.7 nM to 77 uM.
(3) Add 1 ul of substrate (400 uM final)
(4) Incubate at room temperature for 20 min.
(5) Add 2 ul stop solution (1M NaOH and 1M Glycine mixture, pH 10)
(6) Detect the assay plate in a ViewLux plate reader (PerkinElmer) with Ex=365 nm and Em=440nm.
Keywords: Alpha-glucosidase, Pompe Disease, pharmacological chaperone, chaperone therapy, high throughput screening, alpha-glucosidase inhibitor, MLSMR, MLSCN, NIH Roadmap, qHTS and NCGC
For the compound `CC(=O)c1ccc(N2CCN(S(=O)(=O)c3cc4c(cc3Cl)NC(=O)C4)CC2)cc1`, the Potency is 1.63 µM [inhibitor] (active) and 5.17 µM [inhibitor] (active). As for `CC(=O)c1ccc(N2CCN(S(=O)(=O)c3ccc4[nH]c(=O)[nH]c4c3)CC2)cc1`, the Potency entry is “inactive”.

For the compound `O=Cc1ccc(N2CCN(S(=O)(=O)c3ccc4c(c3)CC(=O)N4)CC2)cc1`, the Potency is 4.11 µM [inhibitor] (active).

`OC[C@H]1NC[C@@H](O)[C@@H]1O`: the Potency result is “inactive”.

As to `CC(=O)c1ccc(N2CCN(S(=O)(=O)c3ccc4c(c3)CCCC(=O)N4)CC2)cc1`, the Potency result was “inactive”.

Regarding `CCCN1CNc2c(c(=O)[nH]c(=S)n2CCc2ccc(Cl)c(Cl)c2)C1`, the Potency is 2.24 µM (active).

Regarding `CC(=O)N1CCN(S(=O)(=O)c2ccc3c(c2)CC(=O)N3)CC1`, the Potency is 14.9 µM [inhibitor] (active). Next, `COc1ccc(CCn2c3c(c(=O)[nH]c2=S)CN(C(C)C)CN3)cc1OC`: 11.2 µM (active); `CCCN1CNc2c(c(=O)[nH]c(=S)n2CCc2cccc(Cl)c2Cl)C1`: 0.158 µM (active). As for `CCCN1CNc2c(c(=O)[nH]c(=O)n2CCc2ccc(OC)c(OC)c2)C1`, the figure is 14.1 µM (active); as for `CCCN1CNc2c(c(=O)[nH]c(=S)n2CCCc2ccccc2)C1`, 31.6 µM (active); as for `CCCN1CNc2c(c(=O)[nH]c(=S)n2CCc2c(Cl)cccc2Cl)C1`, 1.12 µM (active). As for `CC(=O)c1ccc(N2CCN(C(=O)c3ccc4c(c3)CC(=O)N4)CC2)cc1`, the entry is “inactive”; as for `CCCN1CNc2c(c(=O)[nH]c(=S)n2CCC(C)C)C1`, “inactive”; as for `COc1ccc(CCc2c[nH]c(=O)c3cncnc23)cc1OC`, “inactive”. `CCCN1CNc2c(c(=O)[nH]c(=S)n2CCc2ccccc2Cl)C1`: the Potency is 2.51 µM (active). `CC(=O)c1ccc(N2CCN(S(=O)(=O)c3ccc4c(c3)OCC(=O)N4)CC2)cc1`: the Potency entry was “inactive”. Turning to `CC(=O)c1ccc(N2CCN(S(=O)(=O)c3ccc4c(c3)CC(=O)N4)CC2)cc1`, the Potency was 919 nM [inhibitor] (active) and 1.06 µM [inhibitor] (active) and 1.3 µM [inhibitor] (active). Next, `CCCN1CNc2c(c(=O)[nH]c(=S)n2CCc2ccc(Cl)cc2Cl)C1`: 1.26 µM (active); `COc1ccc(CCn2c(=S)[nH]c(=O)c3c(C)cc(C)nc32)cc1OC`: “inactive”; `COc1ccc(C#Cc2cnc(Cl)c3cncnc23)cc1OC`: “inactive”.

Regarding `CCCN1CNc2c(c(=O)[nH]c(=S)n2CCc2ccccc2OC)C1`, the Potency is 11.2 µM (active). For the compound `CCCN1CNc2c(c(=O)[nH]c(=S)n2CCc2cccc(OC)c2OC)C1`, the Potency is 10 µM (active). Turning to `CC(=O)Nc1ccc(S(=O)(=O)N2CCN(c3ccc(C(C)=O)cc3)CC2)cc1`, the Potency entry is “inactive”. As for `CC(=O)c1ccc(N2CCN(S(=O)(=O)c3ccc4c(c3)CCC(=O)N4)CC2)cc1`, the entry is “inactive”; as for `CCCN1CNc2c(c(=O)[nH]c(=S)n2Cc2ccc(OC)c(OC)c2)C1`, 2.82 µM (active).

Turning to `O=c1[nH]cc(CCc2ccccc2)c2ncncc12`, the Potency result was “inactive”.

As for `O=S(=O)(c1ccc(Cl)cc1)N1CCN(c2nc(-c3cccs3)nc3ccccc23)CC1`, the Potency entry was “inactive”. As for `Cc1ccc(N2CCN(S(=O)(=O)c3ccc4c(c3)CC(=O)N4)CC2)cc1`, the entry is “inactive”; as for `CCCN1CNc2c(c(=O)[nH]c(=S)n2CCc2cccc(C)c2C)C1`, 1.12 µM (active). Next, `CCCN1CNc2c(c(=O)[nH]c(=S)n2CCc2ccc(C)cc2)C1`: 11.2 µM (active); `CCCN1CNc2c(c(=O)[nH]c(=S)n2CCc2cc(Cl)cc(Cl)c2)C1`: 2 µM (active).

Regarding `CC(=O)c1ccc(N2CCN(S(=O)(=O)c3ccc4c(c3)n(C)c(=O)n4C)CC2)cc1`, the Potency result was “inactive”. Next, `O=C1Cc2cc(S(=O)(=O)N3CCN(c4cccc(C(F)(F)F)c4)CC3)ccc2N1`: 14.9 µM [inhibitor] (active); `CC(=O)c1ccc(N2CCN(S(=O)(=O)c3ccc4c(c3)CC(C)N4C(C)=O)CC2)cc1` (stereo not given): “inactive”. As for `COc1ccc(CCn2c3c(c(=O)[nH]c2=S)CN(C)CN3)cc1OC`, the figure is 7.94 µM (active); as for `COc1ccc(CCn2c3c(c(=O)[nH]c2=S)CN(CC(C)C)CN3)cc1OC`, 0.631 µM (active); as for `COc1ccc(CCn2c3c(c(=O)[nH]c2=S)CN(Cc2ccccc2)CN3)cc1OC`, 1.78 µM (active). Next, `N#CC(=C(\N)Sc1ccccc1N)/C(C#N)=C(/N)Sc1ccccc1N`: 44.7 µM (active).

With `O=C1Cc2cc(S(=O)(=O)N3CCNCC3)ccc2N1`, the Potency result was “inactive”.
